Compounds without any hit were thinned out: in the full panel of roughly 79,000, 15% have a hit. Calls of active or inactive are those of the source. Cut-off read from the data, not from the text of the source: active = growth inhibition above about 70%; inactive = the rest.
Assays:
[1] = NCI Yeast Anticancer Drug Screen. Data for the rad52 strain (AID 147);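 note: 0% = growth of vehicle-treated control cultures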; settings: S. cerevisiae rad52 mutant growth inhibition, active compounds read high
Procedure, shortened: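 Compounds are applied to a genetically defined yeast strain lacking normal DNA damage repair, and inhibition of growth is expressed relative to cultures given vehicle only.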

[2] = NCI Yeast Anticancer Drug Screen. Data for the wt1 strain (AID 149);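 note: 0% = growth of vehicle-treated wt1 cultures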; settings: S. cerevisiae wt1 strain (SPY 50644) growth inhibition, active compounds read high
Procedure, shortened: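 Readout: yeast growth inhibition, normalised to vehicle controls, in the wt1 strain exposed to test compounds.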

[3] = NCI Yeast Anticancer Drug Screen. Data for the rad50EPP+ strain (AID 151);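 note: 0% = growth of vehicle-treated control cultures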; settings: S. cerevisiae rad50 mutant strain, active compounds read high
Procedure, shortened: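 Compounds were applied to the rad50EPP+ yeast strain, which bears a defined DNA repair alteration, and growth inhibition was determined relative to vehicle-treated cultures.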

[4] = NCI Yeast Anticancer Drug Screen. Data for the mgt1 strain (AID 153); settings: S. cerevisiae mgt1 mutant growth inhibition, active compounds read high
Procedure, shortened: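 Strain: mgt1 yeast, one of a set carrying defined DNA damage repair or cell cycle control alterations. Compound-treated growth compared with vehicle.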

[5] = NCI Yeast Anticancer Drug Screen. Data for the rad50 strain (AID 155);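 note: 0% = growth of vehicle-only cultures of the same strain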; settings: S. cerevisiae rad50 strain growth inhibition, active compounds read high
Procedure, shortened: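 Compounds were tested on a yeast strain with an engineered DNA damage repair alteration; the reported value is growth inhibition normalised to vehicle treatment.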

[6] = NCI Yeast Anticancer Drug Screen. Data for the mec2-1 strain (AID 157); settings: S. cerevisiae mec2-1 strain, active compounds read high
Procedure, shortened: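 Strain: mec2-1 (DNA repair/cell cycle alteration). Compound exposure, then growth measured; inhibition expressed relative to vehicle.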

[7] = NCI Yeast Anticancer Drug Screen. Data for the rad14 strain (AID 159);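 note: 0% = growth of vehicle-treated control cultures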; settings: S. cerevisiae rad14 strain growth inhibition, active compounds read high
Procedure, shortened: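 Compound-treated yeast with a defined DNA-repair lesion; growth inhibition normalised to vehicle-treated cultures.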

[8] = NCI Yeast Anticancer Drug Screen. Data for the sgs1 mgt1 strain (AID 161);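 note: 0% = growth of cultures given vehicle only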; settings: S. cerevisiae sgs1 mgt1 strain, active compounds read high
Procedure, shortened: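 Inhibition of yeast growth, normalised to vehicle-treated controls, is reported for a strain bearing genetic alterations in DNA damage repair.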

[9] = NCI Yeast Anticancer Drug Screen. Data for the CLN2oe strain (AID 163);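 note: 0% = growth of vehicle-only control cultures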; settings: S. cerevisiae CLN2oe strain, active compounds read high
Procedure, shortened: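 Growth of a genetically modified yeast strain is measured after compound exposure and compared with cultures given vehicle alone.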

[10] = NCI Yeast Anticancer Drug Screen. Data for the cln2 rad14 strain (AID 165);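 note: 0% = growth equal to vehicle treated cultures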; settings: S. cerevisiae cln2 rad14 strain, active compounds read high
Procedure, shortened: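 Compounds are applied to the cln2 rad14 yeast strain, and growth is then compared with that of vehicle-treated cultures to give inhibition.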

[11] = NCI Yeast Anticancer Drug Screen. Data for the bub3 strain (AID 167); settings: S. cerevisiae bub3 mutant strain, active compounds read high
Procedure, shortened: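 Growth of a checkpoint-deficient yeast mutant is measured after compound exposure. Values represent inhibition relative to vehicle.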

[12] = NCI Yeast Anticancer Drug Screen. Data for the wt2 strain (AID 169);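 note: 0% = growth of vehicle-treated yeast cultures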; settings: S. cerevisiae wt2 strain growth inhibition, active compounds read high
Procedure, shortened: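 This strain belongs to a panel of yeast strains with defined genetic alterations in DNA damage repair or cell cycle control. Compounds are applied, and growth inhibition is measured against vehicle-treated cultures.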

[13] = NCI Yeast Anticancer Drug Screen. Data for the mlh1 strain (AID 171);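 note: 0% = growth of vehicle-treated control cultures of the same strain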; settings: S. cerevisiae mlh1 strain growth inhibition, active compounds read high
Procedure, shortened: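 Growth of the mutant yeast strain after compound exposure, expressed as inhibition relative to vehicle-only controls.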

[14] = NCI Yeast Anticancer Drug Screen. Data for the sgs1 strain (AID 173);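 note: 0% = growth of vehicle-only control cultures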; settings: S. cerevisiae sgs1 mutant, active compounds read high
Procedure, shortened: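 Growth of a yeast strain bearing a defined genetic alteration is measured after compound treatment. Inhibition is expressed relative to vehicle-only controls.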

[15] = NCI Yeast Anticancer Drug Screen. Data for the mlh1 rad18 strain (AID 175); settings: S. cerevisiae mlh1 rad18 strain growth inhibition, active compounds read high
Procedure, shortened: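 Read-out is yeast growth inhibition, calculated against vehicle-only controls. The compound was applied to a strain engineered with DNA damage repair alterations.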

[16] = NCI Yeast Anticancer Drug Screen. Data for the rad18 strain (AID 177); settings: S. cerevisiae rad18 mutant growth inhibition, active compounds read high
Procedure, shortened: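 Growth of the mutant yeast strain after compound exposure, normalised to vehicle-only cultures.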

[17] = at 5.0 µM (retest, dose inferred, filed as 0.5)
[18] = at 50.0 µM (retest, dose inferred, filed as 5.0)

Measured: growth inhibition

COc1ccc(NC(=O)CC2SC(=Nc3ccccc3C)NC2=O)c([N+](=O)[O-])c1 (stereo unspecified)
inactive: [1]; at 1.2 µM 0% | [1]; at 3.7 µM -2% | [1]; at 11.0 µM 2% | [1]; at 33.0 µM 13% | [2]; at 1.2 µM -1% | [2]; at 3.7 µM -1% | [2]; at 11.0 µM 1% | [2]; at 33.0 µM 10% | [2]; at 100.0 µM 36% | [3]; at 1.2 µM -2% | [3]; at 3.7 µM -2% | [3]; at 11.0 µM 1% | [3]; at 33.0 µM 28% | [4]; at 1.2 µM -2% | [4]; at 3.7 µM 1% | [4]; at 11.0 µM 1% | [4]; at 33.0 µM 12% | [5]; at 1.2 µM 1% | [5]; at 3.7 µM -44% | [5]; [17] 0% | [5]; at 11.0 µM 26% | [5]; at 33.0 µM 18% | [5]; [18] 69% | [5]; at 50.0 µM 56.7% | [6]; at 1.2 µM 1% | [6]; at 3.7 µM 1% | [6]; [17] -17% | [6]; at 11.0 µM 4% | [6]; at 33.0 µM 15% | [6]; [18] 66% | [7]; at 1.2 µM -2% | [7]; at 3.7 µM -2% | [7]; at 11.0 µM 1% | [7]; at 33.0 µM 10% | [8]; [17] 2% | [9]; at 1.2 µM 0% | [9]; at 3.7 µM -4% | [9]; at 11.0 µM 0% | [9]; at 33.0 µM -6% | [9]; at 100.0 µM 16% | [10]; [17] -2% | [10]; [18] 22% | [10]; at 50.0 µM 32.2% | [11]; at 1.2 µM 2% | [11]; at 3.7 µM -1% | [11]; [17] -8% | [11]; at 11.0 µM -5% | [11]; at 33.0 µM 6% | [11]; at 50.0 µM 34.7% | [12]; at 1.2 µM -1% | [12]; at 3.7 µM 7% | [12]; at 11.0 µM 1% | [12]; at 33.0 µM 11% | [13]; at 1.2 µM 0% | [13]; at 3.7 µM -1% | [13]; at 11.0 µM 0% | [13]; at 33.0 µM 11% | [14]; at 1.2 µM -2% | [14]; at 3.7 µM 1% | [14]; at 11.0 µM 9% | [14]; at 33.0 µM 37% | [15]; [17] -1% | [15]; [18] 53% | [16]; at 1.2 µM -1% | [16]; at 3.7 µM 4% | [16]; at 11.0 µM 6% | [16]; at 33.0 µM 41%
active: [1]; at 100.0 µM 75% | [3]; at 100.0 µM 80% | [4]; at 100.0 µM 99% | [5]; at 100.0 µM 98% | [6]; at 50.0 µM 72.2% | [6]; at 100.0 µM 97% | [7]; at 100.0 µM 97% | [8]; [18] 74% | [8]; at 50.0 µM 72.9% | [11]; [18] 71% | [11]; at 100.0 µM 97% | [12]; at 100.0 µM 92% | [13]; at 100.0 µM 99% | [14]; at 100.0 µM 99% | [15]; at 50.0 µM 74% | [16]; at 100.0 µM 98%

COc1cc(C2c3cc4c(cc3OC(OC(C)=O)C2C)OCO4)cc(OC)c1OC (stereo unspecified)
active: [1]; at 100.0 µM 82% | [5]; at 100.0 µM 77% | [9]; at 100.0 µM 72% | [11]; at 100.0 µM 89% | [14]; at 100.0 µM 79% | [16]; at 100.0 µM 85%
inactive: [1]; at 1.2 µM -1% | [1]; at 3.7 µM -2% | [1]; at 11.0 µM -2% | [1]; at 33.0 µM -5% | [2]; at 1.2 µM -2% | [2]; at 3.7 µM -3% | [2]; at 11.0 µM -5% | [2]; at 33.0 µM -11% | [2]; at 100.0 µM 56% | [3]; at 1.2 µM -3% | [3]; at 3.7 µM -1% | [3]; at 11.0 µM 1% | [3]; at 33.0 µM -1% | [3]; at 100.0 µM 5% | [4]; at 1.2 µM -2% | [4]; at 3.7 µM -1% | [4]; at 11.0 µM -10% | [4]; at 33.0 µM -12% | [4]; at 100.0 µM 43% | [5]; at 1.2 µM -1% | [5]; at 3.7 µM -1% | [5]; [17] 1% | [5]; at 11.0 µM -5% | [5]; at 33.0 µM -5% | [5]; [18] 49% | [5]; at 50.0 µM -0.3% | [6]; at 1.2 µM -6% | [6]; at 3.7 µM 0% | [6]; [17] -4% | [6]; at 11.0 µM -1% | [6]; at 33.0 µM -5% | [6]; [18] 5% | [6]; at 50.0 µM 2.6% | [6]; at 100.0 µM 56% | [7]; at 1.2 µM -3% | [7]; at 3.7 µM -4% | [7]; at 11.0 µM -11% | [7]; at 33.0 µM -10% | [7]; at 100.0 µM 52% | [8]; [17] -8% | [8]; [18] 29% | [8]; at 50.0 µM -4.55% | [9]; at 1.2 µM -7% | [9]; at 3.7 µM -7% | [9]; at 11.0 µM -18% | [9]; at 33.0 µM -13% | [10]; [17] -14% | [10]; [18] 3% | [10]; at 50.0 µM -13.1% | [11]; at 1.2 µM 5% | [11]; at 3.7 µM 5% | [11]; [17] 17% | [11]; at 11.0 µM 22% | [11]; at 33.0 µM 38% | [11]; [18] 58% | [11]; at 50.0 µM 35.6% | [12]; at 1.2 µM -2% | [12]; at 3.7 µM -5% | [12]; at 11.0 µM -6% | [12]; at 33.0 µM -13% | [12]; at 100.0 µM 66% | [13]; at 1.2 µM -2% | [13]; at 3.7 µM -5% | [13]; at 11.0 µM -2% | [13]; at 33.0 µM -7% | [13]; at 100.0 µM 69% | [14]; at 1.2 µM -3% | [14]; at 3.7 µM -2% | [14]; at 11.0 µM -3% | [14]; at 33.0 µM -3% | [15]; [17] -4% | [15]; [18] 23% | [15]; at 50.0 µM -2.5% | [16]; at 1.2 µM -3% | [16]; at 3.7 µM -4% | [16]; at 11.0 µM 1% | [16]; at 33.0 µM 5%

Source: PubChem BioAssay (NCI)
